The list is not random: actives were taken first. Their share in the collection is about 8%.
FMDV inh = blocks foot and mouth disease virus. FMDV antiviral cell-based qHTS. Potency, µM (series often up to 57.9 µM), inactives show at the top dose activity change, negative = inhibition, usual class: inhibitors. actives 1.2% (n = 410,000). AID 1159524; calls by dose curve; tested in HEK293T cells; note: read-out not given here; potency is the fitted concentration of half-maximal effect; % is set by controls: 0 for no effect and ±100 for the full control effect; nearly all actives have a fitted effect of over 45% in size
HCMV antiviral = blocks human cytomegalovirus replication; activity change, negative = inhibition, % at 57.5 µM; HFF cells, HCMV-luciferase reporter, 72 h; stronger effect = lower value; actives 4.5% (n = 410,000); in the data active = activity change below about -60%; inconclusive = no clear call, values can overlap the other calls; inactive = above about -39%; note: % is set by controls: 0 for no effect and ±100 for the full control effect
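Cell-based, HFFs, 1000 cells/well, 16 h 37C; cpds in DMSO + HCMV-luc, MOI 1 PFU/cell; 72 h 37C; OneGlo luminescence after 5 min RT; norm. to buffer vs Salinomycin 10uM.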
Lassa entry inh = inhibitors of Lassa virus binding or cell entry; Lassa virus pseudotype entry inhibition, cell reporter; Potency, µM (highest dose often 37.9 µM), for the others: at the top dose activity change, negative = inhibition, actives largely listed as inhibitors; actives 1.2% (n = 300,000); AID 540256; calls by dose curve; tested in HEK293 cells; note: potency is the fitted concentration of half-maximal effect; % is set by controls: 0 for no effect and ±100 for the full control effect; nearly all actives have a fitted effect of over 50% in size
SARS PLpro yeast = SARS-CoV PLP inhibition in yeast; Potency, µM (top dose mostly 32.9 µM), inactives show at the top dose activity, positive = growth rescue, hits mostly activators; actives 0.19% (n = 330,000); S. cerevisiae expressing SARS-CoV PLpro, growth rescue; calls by dose curve; note: potency is the fitted concentration of half-maximal effect; 0% is about no effect; nearly all actives have a fitted effect of over 55% in size
MARV entry inh = inhibitors of Marburg virus binding or cell entry | actives 1.8% (n = 300,000) | Marburg virus pseudotyped entry inhibition, cell reporter | Potency, µM (top dose mostly 37.8 µM), for the others: at the top dose activity change, negative = inhibition, most hits filed as inhibitors; calls by dose curve; tested in HEK293 cells; note: potency is the fitted concentration of half-maximal effect; % is set by controls: 0 for no effect and ±100 for the full control effect
HCV inhibitor = HCV inhibition; Huh7.5.1 HCVcc-Cre infection, luciferase reporter, 44 h; Potency, µM (titrated, usually from 41.8 µM), for inactives: top-dose activity change, negative = inhibition, hits mostly inhibitors; actives 3.4% (n = 340,000); active = well fitted inhibition curve with a large enough effect; inconclusive = small, poorly fitted or top-dose-only effect, or another doubt; inactive = no such curve, though single readings can be large or run the other way; note: potency is the fitted concentration of half-maximal effect; % is set by controls: 0 for no effect and ±100 for the full control effect
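Infectious HCV cell culture screen: compound-treated cells (1,000/well, pre-plated 4 h) are infected with HCVcc-Cre at roughly 0.5 moi and grown 44 h. Infection is quantified by luciferase signal after 15 min substrate incubation at room temperature.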
* = called active by the depositor; ! = not active in a repeat; [ ] = dose if it differs, or a comment.

COCC(=O)Nc1cc(C(=O)N2CCCOc3c(cccc3OC)C2)c2c(c1)nc(C1CCC1)n2C was read as FMDV inh -2.5%.
For CCCn1c(NC(=O)c2ccccc2)nc2ccccc21 the results were FMDV inh 22.8%, HCMV antiviral -15.0, Lassa entry inh -4.2%, SARS PLpro yeast -21.7%, MARV entry inh -1.2% and HCV inhibitor inconclusive.
`CCCCn1c(-c2nonc2NC(=O)c2ccccc2Cl)nc2ccccc21` gave FMDV inh inconclusive, HCMV antiviral -76.9* and HCV inhibitor 1.6%.
CCN(CC)S(=O)(=O)c1ccc(/C=C/C(=O)Nc2ccc(N3CCOCC3)cc2)cc1 was read as FMDV inh inconclusive, HCMV antiviral -83.2*, SARS PLpro yeast -0.5%, MARV entry inh -5.8% and HCV inhibitor 12.6µM*.
Screening COc1ccc(/C=C2\SC(=S)N(CCCC(=O)N3CCCCC3CCO)C2=O)cc1 (stereo not given) returned FMDV inh -15.6%, HCMV antiviral -99.8*, SARS PLpro yeast -3.7% and HCV inhibitor -15.2%.
CCCCC(=O)Nc1nc2ccc3nc(C)sc3c2s1 was read as FMDV inh 30.4%, HCMV antiviral -22.0, SARS PLpro yeast -15.9% and HCV inhibitor 7.94µM*.
Screening CN=C1S/C(=C\c2ccc(Cl)cc2)C(=O)N1C returned FMDV inh 17.7%, HCMV antiviral -11.8, Lassa entry inh 25.8%, SARS PLpro yeast -1.8%, MARV entry inh 19.8%[46.1 µM] and HCV inhibitor 11.2µM*.
CC(C(=O)O)c1ccc2c(c1)CC(=O)c1ccccc1S2 (stereo not given) was read as HCMV antiviral 2.6.
Screening Cc1nn(C)c(C)c1/C=C(/C(=O)C(C)(C)C)n1cncn1 returned FMDV inh -14.8%, HCMV antiviral -98.4*, Lassa entry inh inconclusive, SARS PLpro yeast 0.4%, MARV entry inh inconclusive and HCV inhibitor -7.9%.
NC(=O)NC(=O)CSc1nc2sc(-c3ccccc3)cc2c(=O)n1-c1ccccc1 was read as FMDV inh inconclusive, HCMV antiviral -70.0*, Lassa entry inh -9.6%[46.1 µM], SARS PLpro yeast -0.2%, MARV entry inh 4.0%[46.1 µM] and HCV inhibitor 1.3%.
For COc1cccc(CNC(=O)CN2C(=O)N(c3ccc(C)cc3C)S(=O)(=O)c3ccccc32)c1OC the results were FMDV inh inconclusive, HCMV antiviral -14.2 and Lassa entry inh inconclusive.
COC1=C[C@H](C(=O)NCc2ccccn2)[C@@]2(C)Cc3ccccc3[C@@H]2CC1=O was read as MARV entry inh -29.0%[14.2 µM].
`COC(=O)CN1C(=O)C(C)(C)c2cc(S(=O)(=O)Nc3ccc(C(C)C)cc3)ccc21` gave FMDV inh 18.4%, HCMV antiviral 9.9 and Lassa entry inh -15.3%[46.1 µM].
COc1cccc(NC(=O)C(=O)NCC(c2ccc3c(c2)OCO3)N2CCOCC2)c1 (stereo not given) was read as FMDV inh 30.3%, HCMV antiviral 72.8 and Lassa entry inh 19.6%[46.1 µM].
`O=C(Nc1cccc(Cl)c1Cl)c1ccc2c(c1)N(Cc1cccc(Cl)c1)C(=O)c1ccccc1S2(=O)=O` gave FMDV inh -15.8%, HCMV antiviral -1.8, Lassa entry inh 3.2%[46.1 µM] and MARV entry inh inconclusive.
For O=C(CCCCCn1c(=O)c2sccc2n(Cc2ccc(Cl)cc2)c1=O)NCc1ccc2c(c1)OCO2 the results were FMDV inh -1.5%, HCMV antiviral -18.5, Lassa entry inh -10.2%[46.1 µM] and MARV entry inh 26.0%[46.1 µM].
For COc1ccccc1[C@H]1/C(=C(\O)c2ccc(C)cc2)C(=O)C(=O)N1Cc1ccco1 the results were MARV entry inh -0.9%[46.1 µM].
`COc1ccc(C2C(=O)N(C3CCCCC3)CC(=O)N2CCc2ccc(OC)c(OC)c2)cc1` (stereo not given) gave FMDV inh -4.6%, HCMV antiviral 2.0 and Lassa entry inh 4.4%[46.1 µM].
Screening CCN(CC)CCCn1c(C)cc2c(c1=O)C(c1cccc(Cl)c1)C(C#N)=C(N)O2 (stereo not given) returned FMDV inh 1.8%, HCMV antiviral 18.2, Lassa entry inh inconclusive, SARS PLpro yeast 0.8%, MARV entry inh 11.2µM* and HCV inhibitor -5.8%.
Screening COc1ccc(C=CC(O)CCN2CCC3CCC(C3)C2)cc1 (stereo not given) returned FMDV inh -8.2%, HCMV antiviral -66.2*, Lassa entry inh -11.3%[46.1 µM], MARV entry inh inconclusive and HCV inhibitor -10.3%.
Screening CCCCC(=O)NC(c1cccs1)c1cc(Cl)c2cccnc2c1O (stereo not given) returned FMDV inh -15.7%, HCMV antiviral -99.5*, SARS PLpro yeast 7.8% and HCV inhibitor 2.24µM*.
CCOc1ccc(CCNC(=O)c2ccc3c(c2)c(C)c(C)n3Cc2ccccc2)cc1OCC was read as FMDV inh -18.5%, HCMV antiviral inconclusive and Lassa entry inh inconclusive.
For O=C(Nc1ccc(Cl)c(Cl)c1)c1cccnc1 the results were FMDV inh 36.5%, HCMV antiviral 60.7, SARS PLpro yeast -7.6% and HCV inhibitor 3.1%.
`COc1ccc(NC(=O)CN(c2ccccc2)S(=O)(=O)c2ccccc2)c(OC)c1` gave FMDV inh -6.5%, HCMV antiviral -32.9, SARS PLpro yeast 0.9% and HCV inhibitor inconclusive.
CCN(CC)S(=O)(=O)c1ccc(/C=C/C(=O)Nc2ccc(F)cc2F)cc1 was read as FMDV inh inconclusive, HCMV antiviral -68.6*, SARS PLpro yeast 17.6%, MARV entry inh 5.5% and HCV inhibitor inconclusive.
For O=C(COc1cccc(C(F)(F)F)c1)Nc1cccnc1 the results were FMDV inh -9.6%, HCMV antiviral -85.2*, SARS PLpro yeast -2.1% and HCV inhibitor 0.8%.
For CCOC(=O)c1cc(S(=O)(=O)Nc2c(C)cc(C)cc2C)[nH]n1 the results were FMDV inh -2.1%, HCMV antiviral -2.4 and Lassa entry inh 18.3%[46.1 µM].
`CCCn1c(SCc2ccc(Cl)cc2)nc2c1c(=O)[nH]c(=O)n2C` gave FMDV inh inconclusive, HCMV antiviral inconclusive, Lassa entry inh 15.8µM*, SARS PLpro yeast -2.7%, MARV entry inh -16.3%[46.1 µM] and HCV inhibitor -17.3%.
`CCOc1cc(CNCCCN2CCOCC2)ccc1OCC(=O)Nc1cccc2ccccc12` gave FMDV inh 4.9%, HCMV antiviral inconclusive, Lassa entry inh 14.6µM*, SARS PLpro yeast -2.8%, MARV entry inh inconclusive and HCV inhibitor 14.1µM*.
Screening N=c1sc2c(n1Cc1ccccc1)CCCC2 returned HCMV antiviral -35.3, Lassa entry inh 6.7%, SARS PLpro yeast -3.7%, MARV entry inh inconclusive and HCV inhibitor 1.3%.

Screening data deposited in PubChem BioAssay by National Center for Advancing Translational Sciences (NCATS).
